# Screening data deposited in PubChem BioAssay by National Center for Advancing Translational Sciences (NCATS).
# Only some compounds are listed: those with a hit (about 2.5% of all), similar ones and a draw of the others.
# D2 PAM-1: positive allosteric modulators of human D2 dopamine receptor | P14416 | HEK293 T-REx D2, calcium flux, EC20 dopamine potentiation | potentiation, % at 10 µM | 340,000 tested, 0.34% active | AID 485347;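 active means potentiation over 3 SD above the plate norm, cut at about 30% in these data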; further: 0% is about no effect
# Target sequence (P14416 whole entry, looked up): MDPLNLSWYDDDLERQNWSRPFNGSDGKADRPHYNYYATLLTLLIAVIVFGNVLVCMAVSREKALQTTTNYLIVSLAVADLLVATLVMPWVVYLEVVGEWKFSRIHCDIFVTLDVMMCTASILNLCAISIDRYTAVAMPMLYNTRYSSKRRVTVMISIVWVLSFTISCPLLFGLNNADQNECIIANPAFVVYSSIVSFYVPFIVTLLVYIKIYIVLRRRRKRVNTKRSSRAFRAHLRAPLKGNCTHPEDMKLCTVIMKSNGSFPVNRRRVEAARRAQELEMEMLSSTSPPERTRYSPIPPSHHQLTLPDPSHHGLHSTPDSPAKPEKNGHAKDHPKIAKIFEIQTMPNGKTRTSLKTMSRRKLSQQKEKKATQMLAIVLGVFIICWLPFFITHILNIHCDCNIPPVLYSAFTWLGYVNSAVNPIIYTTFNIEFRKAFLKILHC
#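 Cells plated with tetracycline inducer and held overnight at 30 C; calcium dye loaded 30–90 min at room temperature; baseline taken, compound added and read 180 s; EC20 dopamine then added and read 180 s.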
# D2 ag-1: human D2 receptor agonism in beta-arrestin assay; AID 624465; P14416; activation, % (test concentration not listed); DiscoveRx PathHunter D2 beta-arrestin, luminescence, 90 min; 100% = 57 uM dopamine signal; 360,000 tested, 0.084% active; in the data active means activation above about 40%; inconclusive means between about 15% and that limit
#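 Agonist mode: compounds alone added to overnight-plated D2 PathHunter cells for 90 min at 37 C, with 57 uM final dopamine (EC100) defining full response. Beta-arrestin recruitment detected by chemiluminescent reagent, read after 1 h at ambient temperature.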
# D2 antag: antagonizes the human D2 dopamine receptor; HEK293 TREx D2 cells, calcium flux, dopamine EC80; inhibition, % at 10 µM; 340,000 tested, 2% active; P14416; in the data active means inhibition above about 30%; inactive means below that, where a call was filed; further: 0% is about no effect
#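 Dopamine at EC80 is the agonist stimulus; test compounds precede it by 180 s. Calcium flux read kinetically in a force-coupled, inducible HEK293 T-REx D2 cell line.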
# Apoferritin bind: binds horse apoferritin like a general anesthetic. Potency, µM (top dose mostly 77.5 µM), for inactives: top-dose activity change, negative = displacement, usual class: inhibitors. P02791. 350,000 tested, 0.074% active. apoferritin/1-aminoanthracene competitive binding, fluorescence. AID 485281; active means well fitted inhibition curve with a large enough effect; inconclusive means small, poorly fitted or top-dose-only effect; inactive means no such curve, though single readings can be large or run the other way; further: potency means the concentration at half of the fitted maximal effect; on the % scale 0 is the no-effect control and ±100 the full control effect; nearly all actives have a fitted effect of over 20% in size
# Target sequence (P02791 2-175 limits assumed): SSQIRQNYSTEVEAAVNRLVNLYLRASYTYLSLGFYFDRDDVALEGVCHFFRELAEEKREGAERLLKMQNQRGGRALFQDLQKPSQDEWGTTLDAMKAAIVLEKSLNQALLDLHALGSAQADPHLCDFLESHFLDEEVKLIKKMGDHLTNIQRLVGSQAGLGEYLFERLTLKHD
#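 Apoferritin-based anesthetic binding model; compound displacement of fluorescent 1-AMA measured as endpoint fluorescence after 10 minutes at room temperature, scaled to free-ligand and complex controls.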
# D2 PAM-2: potentiates the human D2 dopamine receptor allosterically. DiscoveRx D2 beta-arrestin cells, luminescence, 90 min; 100% = 57 uM dopamine signal. AID 624464. P14416. potentiation, % (no concentration beside the values). 360,000 tested, 0.23% active; in the data active means potentiation above about 50%; inconclusive means mostly about 30% to 49%
#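 PathHunter beta-arrestin assay in DiscoveRx D2 cells. Compounds were added with an EC20 of dopamine (50 nM final) for 90 min at 37 deg C. Luminescence was read 1 h after detection reagent, with 57 uM dopamine as the EC100 control.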
# D2 ag-2: D2 dopamine receptor (human) agonism. HEK293 T-REx D2 cells, calcium flux agonist mode. activation, % at 2 µM. 340,000 tested, 0.53% active;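 active means activation over 3 SD above normal in the single-dose calcium agonist read, cut at about 30% in these data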; further: 0% is about no effect
#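 Tetracycline-induced HEK293 T-REx cells with force-coupled D2 receptor, plated overnight at 30 C, loaded with no-wash calcium dye. After a 10 s baseline, compound was pin-added and calcium flux read kinetically for 180 s; calcium rises flagged agonists.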
# * marks the source's active call; other numbers are inactive results; ? = inconclusive; nt = no result given; ! = not confirmed by another sample.
SMILES,D2 PAM-1,D2 ag-1,D2 antag,Apoferritin bind,D2 PAM-2,D2 ag-2
C=CC1=CCN(S(=O)C(C)(C)C)[C@@H]1CCO (some centres not stated),nt,1.8,nt,nt,nt,nt
COc1cc(NC(=O)CCCC(=O)OCC(F)(F)C(F)F)nc(OC)n1,6.4,-0.2,52.2*,-13.9%,9.8,-1.2
O=C(NC1(C(F)(F)F)C(=O)Nc2c1c(=O)[nH]c(=O)n2-c1ccccc1)c1ccccc1Cl (configuration not stated),20.6,nt,nt,7.8%,nt,-0.4
COc1ccc(Cc2nnc(NC(=O)c3c(-c4ccccc4)noc3C)s2)cc1,34.2*,-3.2,-18.4,-10.0%,-2.1,-1.7
CC(C)CCn1c(=O)c2ccccc2n2c(=S)[nH]nc12,22.8,-4.4,18.9,-2.9%,-15.2,-0.4
CCCCC1=CC2=CC(=O)C(C)(OC(=O)C3CCCC3)C(=O)C2=CO1 (configuration not stated),14.5,5.8,0.9,?,-1.8,0.4
CC(=O)c1cccc(CN2CCCC(C(=O)c3ccc4c(c3)OCO4)C2)c1 (configuration not stated),-26.4,-2.4,11.8,-15.1%,-20.1,-1.0
Fc1ccc(N2CCN(C3CCC(c4ccccc4)CC3)CC2)cc1 (configuration not stated),-17.7,-3.7,53.3*,-6.5%,0.1,11.7
COc1ccc(C(=O)c2ccc(OC)c3cccc(O)c23)cc1OC,12.7,4.2,-8.6,?,73.1*,0.2
COC(=O)c1c(NC(=O)c2cccnc2)sc(C(=O)N(C)C)c1C,21.0,-1.9,9.7,-6.6%,-1.6,1.9
COc1ccc2ccccc2c1/C=N/NC(=O)c1nnn(-c2nonc2N)c1C(C)C,-5.6,-0.1,34.7*,-9.2%,-28.8,0.6
Cc1ccc(-c2c(C(=O)N/N=C/c3ccsc3)nnn2-c2nonc2N)cc1,21.2,-4.0,34.5*,6.4%,-0.6,18.8
O=C(O)C1CCCCC1C(=O)Nc1ccc(S(=O)(=O)N2CCCCCC2)cc1 (configuration not stated),-3.9,-6.8,-28.2,-8.7%,-1.8,-0.2
COc1ccc(Cn2c(C3CCCCC3)nc3c(c(=O)c4ccccc4n3C)c2=O)cc1,-3.1,-2.9,41.9*,-2.3%,-15.7,4.7
CCC(=O)Nc1cccc(NC(=O)CSc2nnc(C3CC3)n2C)c1,0.4,-2.2,30.9*,-8.8%,2.4,0.3
CC1CCN(c2nc3ccc(C(=O)NCc4ccccc4Cl)cc3s2)CC1,-1.3,nt,nt,-3.9%,nt,0.5
CSc1nc(C)cc(/C=C\c2ccccc2)c1C#N,41.4*,-4.5,-8.1,3.2%,-14.5,-0.7
O=C(CCCCCn1c(=S)[nH]c2cc3c(cc2c1=O)OCO3)N1CCN(C(=O)c2ccco2)CC1,12.4,-3.3,-8.2,-5.7%,-1.0,0.9
O=C(Nc1ccc(NC(=O)C2CC2)cn1)c1ccccc1,3.9,3.7,35.9*,-2.8%,1.0,0.9
CC(=O)Nc1sc(/C(C#N)=C\c2cccc(Cl)c2)nc1-c1ccc(C)cc1,-13.8,0.4,30.2*,-8.7%,6.2,61.0*
Cc1c(-c2ccccn2)c(=O)[nH]n1-c1ccc(F)cc1,-8.5,-4.9,-12.2,-21.4%,-0.1,0.8
Cc1ccc(N(CC(=O)NCCSc2nc3ccccc3s2)S(=O)(=O)c2ccccc2)c(C)c1,5.8,0.9,55.1*,2.5%,15.7,0.5
CN(C)/C=C1\NC(=S)N(c2ccccc2)C1=O,5.2,-3.3,-12.2,-8.3%,-5.5,0.8
Cc1ccc(C(=O)NCc2ccc3c(c2)OCO3)c(Cl)c1,nt,2.0,nt,nt,-9.7,nt
O=Cc1c(N2CCCCC2)nc2ccccn2c1=O,6.7,2.9,-12.0,-8.4%,7.4,-0.4
SMILES,D2 PAM-1,D2 ag-1,D2 antag,Apoferritin bind,D2 PAM-2,D2 ag-2
CCOC(=O)c1c(C)oc2c1c(C(c1ccncc1)N1CCOCC1)c(O)c1ccccc12 (configuration not stated),nt,7.9,-7.3,?,69.2*,0.0
CCc1ccc(-c2cc(C)no2)cc1S(=O)(=O)NCCc1ccccc1,-1.1,4.3,30.4*,-0.5%,-4.9,0.7
Cn1c(=O)c2c(nc(CN3CCCCC3)n2CCCc2ccccc2)n(C)c1=O,nt,-1.6,nt,nt,8.7,nt
COc1cccc(-c2nnc3sc(-c4cccs4)nn23)c1,4.2,-2.5,8.4,-9.7%,-3.1,0.4
CC(=O)NC(=O)c1ccc(-c2ccc(Cl)cc2)o1,7.1,-3.8,6.4,-1.1%,-6.8,-1.4
O=C(Nc1cccs1)Nc1cccnc1Cl,-4.7,-2.9,36.7*,51.8%,0.1,-2.5
Cc1ccsc1C(C(=O)NCc1ccccc1)N(C(=O)c1csnn1)c1ccccc1 (configuration not stated),-6.1,-0.7,33.0*,-3.5%,-3.1,-0.8
COc1ccc(C(CNC(=O)c2cccc(NS(=O)(=O)c3ccccc3)c2)N2CCCC2)cc1 (configuration not stated),nt,1.9,nt,nt,-14.3,nt
CC1CCN(S(=O)(=O)c2cc(C(=O)NC3(C)CCS(=O)(=O)C3)ccc2Br)CC1 (configuration not stated),-2.7,12.0,30.5*,nt,-3.7,0.1
CCOc1ccccc1N1CCN(Cc2ccco2)CC1,-0.6,2.4,-10.0,-15.0%,-12.1,0.4
COc1ccc2[nH]cc(C(O)CN3CCN(c4ccccc4)CC3)c2c1 (configuration not stated),-13.0,nt,-5.5,-17.2%,nt,6.4
Cc1nc2ccccc2c(=O)n1/N=C/c1ccc(O)c(O)c1O,-0.1,47.8*,6.4,6.5%,10.3,-0.3
C=CCNC(=O)c1ccccc1NC(=O)COc1ccc(OC)cc1,-1.0,-0.4,-1.1,-2.3%,-15.0,0.0
O=C(/C=C/c1cccc(C(F)(F)F)c1)Nc1cccc(C(F)(F)F)c1,-10.1,4.2,18.8,?,-1.2,1.1
CCOC(=O)c1cc(NC(=O)c2ccc(Cl)cc2)c(=O)n2c1oc1ccc(Cl)cc12,14.9,-0.3,31.5*,4.3%,-20.1,1.0
COc1cc(C)c(S(=O)(=O)NCc2ccc3c(c2)OCO3)cc1C,-19.3,-3.5,31.7*,-8.0%,-7.6,-0.4
COc1cc(/C=N/N(C)C)ccc1OC(=O)c1cccs1,41.8*,3.0,-13.1,-12.2%,-9.6,-0.7
CCOc1nc(C)ccc1-c1noc(-c2ccccn2)n1,11.8,-1.1,-7.9,-16.6%,-20.0,2.3
CC(NC(=O)c1ccccc1F)c1nnc(SCC(=O)Nc2nccs2)n1C (configuration not stated),40.5*,4.3,-2.7,-4.9%,-3.4,1.0
O=C(Cc1ccccc1[N+](=O)[O-])NCc1ccc(Cl)cc1Cl,6.2,-0.7,32.9*,-5.5%,6.7,-3.3
NC(=O)NC(=O)CSc1nc2sc(-c3ccccc3)cc2c(=O)n1-c1ccccc1,-1.1,2.2,1.0,5.5%,1.2,0.0
COC(=O)CSc1nnc(-c2ccc(S(=O)(=O)NCc3ccccc3Cl)cc2)o1,9.7,2.7,33.3*,?,29.4,0.3
